# From PubChem BioAssay (EPA / NIEHS)
# Calls of active or inactive are those of the source. The calls were made as follows: active = hit-call score of the fitted dose curve at least 0.9, where 1 is the maximum; inactive = score below 0.9.
# Assay: APR_HepG2_MicrotubuleCSK_24hr: Apredica 24-hour HepG2 Assay for Microtubule CSK Stabilty (AID 2282909)
# Settings: HepG2 microtubule cytoskeleton imaging, actives raise or lower the signal
# Method: APR_HepG2_24hr is a cell-based, multiplexed-readout assay that uses HepG2, a human liver cell line, with measurements taken at 24 hours after chemical dosing in a 384-well plate.APR_HepG2_MicrotubuleCSK_24hr is one of 10 assay component(s) measured or calculated from the APR_HepG2_24hr assay. It is designed to make measurements of protein conformation, a form of conformation reporter, as detected with fluorescence intensity signals by HCS Fluorescent Imaging technology.Data from the assay component APR_HepG2_MicrotubuleCSK_24hr was analyzed into 1 assay endpoint. This assay endpoint, APR_HepG2_MicrotubuleCSK_24hr, was analyzed with bidirectional fitting relative to DMSO as the negative control and baseline of activity. Using a type of conformation reporter, measures of protein for gain or loss-of-signal activity can be used to understand the signaling at the cellular-level. Furthermore, this assay endpoint can be referred to as a primary readout, because this assay has produced multiple assay endpoints where this one serves a signaling function. To generalize the intended target to other relatable targets, this assay endpoint is annotated to the cell morphology intended target family, where the subfamily is cell conformation.
# Cells were treated with dimethyl sulfoxide (DMSO) as a solvent control at a final concentration of 0.5% v/v or with compounds in DMSO with a resulting final DMSO concentration of 0.5% v/v. Compound treatment was done at concentrations of 0.39, 0.78, 1.56, 3.12, 6.24, 12.5, 25, 50, 100, and 200 uM in duplicate on each plate. Cells were treated with compounds for 1, 24, or 72 hr. Carbonyl […] m-chloro-phenylhydrazone (CCCP) and taxol were used as positive controls for mitochondrial function and cytoskeletal stability, respectively; DMSO served as the negative control for this experiment. Cells were fixed by the direct addition of 50 uL formaldehyde in Hank's Balanced Salt Solution (HBSS) to a final concentration of 3.7%. After incubation in the fixation medium for 30 min at room temperature (293-298 K), cells were rinsed twice with HBSS and treated with cell permeabilization buffer (16 uL of 0.5% Triton X-100) for 10 min at room temperature (293-298 K) before labeling. For mitochondrial membrane potential and mitochondrial measurements, pre-fixed cells were incubated with 50 uL of MitoTracker Red CMXRos (Invitrogen) at a concentration of 250 nM for 30 min before fixation. In the remaining cases, post-fixed cells were labeled by incubation with a multiplexed mixture of primary antibodies in HBSS for 60 min at room temperature (293-298 K) to detect immunoreactivity of c-Jun (1:500), phospho-histone H3 (1:100), phospho-histone H2A.x (1:200), p53 (1:400), alpha-tubulin (1:200) and Hoechst 33342 (2 ug/mL). Cells were labeled for multiplexed imaging on two separate plates: a) Hoechst 33342, MitoTracker Red, phospho-histone H3, and alpha-tubulin, and b) Hoechst 33342, phospho-histone H2A.x, and c-Jun. A final rinse with HBSS (50 uL) was performed before analysis. The primary and secondary antibodies for the proteins were phospho-histone H3 (rabbit anti-phospho-histone H3 and FITC-donkey anti-rabbit IgG), phospho-histone H2A.x (mouse anti-phospho-histone H2A.x and FITC-donkey anti-mouse IgG), c-Jun (rabbit anti-phospho-c-Jun and Cy3-donkey anti-rabbit IgG), p53 (sheep anti-p53 and Cy5-donkey anti-sheep IgG), alpha-tubulin (mouse anti-alpha-tubulin and Cy5-donkey anti-mouse IgG). These antibodies are available as the CellCiphr HepG2 assay kit (Millipore).Digital images of each well were captured using a Cellomics ArrayScan VTI (Thermo Scientific Cellomics) (0.8 NA objective, 0.63x optical coupler, and XF-93 filter set) at 20x magnification. The images were acquired using the autofocus feature of the ArrayScan instrument, which entails the following steps. First, the camera focuses on channel 1 (Hoechst 33342), where nuclei are identified. Second, a Z offset of 1 um is used for capturing mitochondria (MitoTracker Red). […]
SMILES,AC50,outcome
CCCN(CC)CC1COC2(CCC(C(C)(C)C)CC2)O1 (stereo not given),100 µM (active),
CS(=O)(=O)c1ccc(C(=O)C2C(=O)CCCC2=O)c([N+](=O)[O-])c1,,inactive
N#CN=C1SCCN1Cc1ccc(Cl)nc1,,inactive
CSC(=O)c1c(C(F)F)nc(C(F)(F)F)c(C(=O)SC)c1CC(C)C,,inactive
Nc1c(Cl)c(F)nc(OCC(=O)O)c1Cl,,inactive
CC1(C)CON(Cc2ccccc2Cl)C1=O,,inactive
COc1ccc(-c2ccccc2)cc1NNC(=O)OC(C)C,,inactive
COCC(C)N(C(=O)CCl)c1c(C)csc1C (stereo not given),,inactive
CCCCC(O)(Cn1cncn1)c1ccc(Cl)cc1Cl (stereo not given),103 µM (active),
CCOP(=S)(OCC)Oc1nc(Cl)n(C(C)C)n1,,inactive
CCN(CC)C(=O)C(C)Oc1cccc2ccccc12 (stereo not given),,inactive
CCOc1nc(C(Cl)(Cl)Cl)ns1,,inactive
OC(c1ccc(Cl)cc1)(c1ccc(Cl)cc1)C(Cl)(Cl)Cl,,inactive
CO/N=C(/C1=NOCCO1)c1ccccc1Oc1ncnc(Oc2ccccc2Cl)c1F,,inactive
O=C(O)c1c(Cl)ccc2cc(Cl)cnc12,,inactive
Cc1nc(N(C)C)nc(OC(=O)N(C)C)c1C,,inactive
CNC(=O)Oc1cccc2ccccc12,,inactive
Clc1cccc(C(Cl)(Cl)Cl)n1,,inactive
CS(=O)(=O)c1cc(C(F)(F)F)ccc1C(=O)c1cnoc1C1CC1,,inactive
CCOP(=O)(OCC)Oc1nc(Cl)c(Cl)cc1Cl,,inactive

SMILES,AC50,outcome
COC(=O)c1c(C(F)F)nc(C(F)(F)F)c(C2=NCCS2)c1CC(C)C,91.6 µM (active),
COC(=O)NC(=S)Nc1ccccc1NC(=S)NC(=O)OC,28.6 µM (active),
COCc1cnc(C2=NC(C)(C(C)C)C(=O)N2)c(C(=O)O)c1 (stereo not given),,inactive
CCNP(=S)(OC)O/C(C)=C/C(=O)OC(C)C (stereo not given),,inactive
Cc1cnc(C2=NC(C)(C(C)C)C(=O)N2)c(C(=O)O)c1 (stereo not given),,inactive
CC(C)N1C(=O)N(c2ccccc2)CSC1=NC(C)(C)C,76.6 µM (active),
CC(C)=CC1C(C(=O)OCc2coc(Cc3ccccc3)c2)C1(C)C (stereo not given),,inactive
CCOc1nc(F)cc2nc(S(=O)(=O)Nc3c(Cl)cccc3Cl)nn12,,inactive
CCOC(=O)C(C)OC(=O)c1cc(Oc2ccc(C(F)(F)F)cc2Cl)ccc1[N+](=O)[O-] (stereo not given),,inactive
CCN(CC)c1nc(C)cc(OP(=S)(OC)OC)n1,,inactive
O=C(Nc1ccccc1-c1ccc(Cl)cc1)c1cccnc1Cl,,inactive
Nc1c(Cl)c(Cl)nc(C(=O)O)c1Cl,,inactive
COP(=O)(OC)O/C(C)=C/C(=O)N(C)C,,inactive
CCCCC(C#N)(Cn1cncn1)c1ccc(Cl)cc1 (stereo not given),,inactive
Cc1cc(C)nc(Nc2ccccc2)n1,,inactive
COC(=O)NS(=O)(=O)c1ccc(N)cc1,,inactive
CN=C=S,,inactive
CC(C)(C)C(=O)C(Oc1ccc(Cl)cc1)n1cncn1 (stereo not given),,inactive
Cc1ccc(N=CN(C)C=Nc2ccc(C)cc2C)c(C)c1,,inactive
COC(=O)N(C(=O)N1CO[C@@]2(C(=O)OC)Cc3cc(Cl)ccc3C2=N1)c1ccc(OC(F)(F)F)cc1,,inactive
